Compound activity from PubChem.
EBV LMP1 NFkB – Epstein-Barr LMP1 NF-kappaB reporter inhibition; LMP1-induced NF-kappaB luciferase reporter cells, luminescence; inhibition, % at 12.5 µM; actives 0.69% (n = 350,000); AID 504558; in the data active means inhibition above about 41%; inconclusive means no clear call, values can overlap the other calls;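 further: 0% = neutral control wells and 100% = reference inhibitor control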
KKLEB tox – CF airway cell cytotoxicity counter-screen. actives 0.36% (n = 360,000). KKLEB CF airway cells viability, ATPlite luminescence, overnight; hits give low values; cells stimulated with P. aeruginosa culture filtrate. activity change (cytotoxicity), % at 5 µM. AID 602141;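 active means corrected activity change at or below -50% at 5 µM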
MITF TRPM1 inh – reduces MITF-dependent TRPM1 promoter luciferase signal. actives 0.83% (n = 330,000). AID 488899. inhibition, % at 12.5 µM. SK-MEL-5 TRPM1 promoter luciferase, 24 h;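 active means mean inhibition across replicates of 60% or more, whatever share of single replicates reaches that level; inconclusive means some that reach 60%, reason not given; inactive means mean inhibition across replicates below 60%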
CF NFkB inh – cystic fibrosis NF-kB activation inhibition; AID 588850; KKLEB NF-kB-GFP reporter, PAF-induced, GFP fluorescence overnight; inhibition, % at 5 µM; actives 0.86% (n = 360,000);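 active means at least 50% inhibition at 5 µM, scaled per plate between neutral and stimulator controls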;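 further: PAF is a Pseudomonas aeruginosa culture filtrate used as stimulus; plate controls were PAF-stimulated DMSO wells for no effect and unstimulated DMSO wells for full effect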
HIF-2a block – HIF-2a inhibition | actives 0.72% (n = 360,000) | inhibition, % at 18.8 µM | 786-0 RCC cells HIF-2a reporter, luciferase luminescence, overnight;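 active means inhibition of the luminescence signal of 40% or more relative to plate controls, in a single-dose primary screen at 18.75 µM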
Peg3 prom inh – reduces Peg3 promoter-driven luciferase expression in HeLa | inhibition, % at 20 µM | actives 1.7% (n = 360,000) | HeLa PEG-Prom luciferase reporter, luminescence, overnight;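 active means inhibition of at least 50% at 20 µM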
An asterisk follows results filed as active; u = inconclusive; x = not tested or not shown. Compounds with a hit are over-represented: about 3% of the library has one in this group of screens.

SMILES	EBV LMP1 NFkB	KKLEB tox	MITF TRPM1 inh	CF NFkB inh	HIF-2a block	Peg3 prom inh
Cc1ccc(C(NC(=O)C2CCCCC2)c2c(O)ccc3ccccc23)cc1 (stereo not drawn)	-20	-22	-2	50	3	54*
CC1=NN(c2ccc(C(=O)O)cc2)C(=O)/C1=C/c1ccc(-c2ccccc2F)o1	3	-1	4	-5	-5	28
COc1ccc(C(=O)NC2=NCCS2)cc1S(=O)(=O)N1CCOCC1	-1	0	x	-11	4	17
O=[N+]([O-])c1ccc(-c2c(O)c3ccccc3c3nc4ccccc4nc23)cc1	9	-9	7	42	-3	52*
CC(C)(C)c1ccc(Oc2ccc(N)cn2)cc1	x	13	x	-18	77*	30
Nc1cc2c3ccccc3ccc2c2ccccc12	-48	-78*	-2	88*	-318	72*
COc1ccc(N2CCN(CCC(=O)c3ccc4ccccc4c3)CC2)cc1	2	-8	5	15	-4	104*
O=C(c1ccco1)N1CCN(c2ccc([N+](=O)[O-])cn2)CC1	4	-13	-4	0	-20	-28
Oc1ccc(Cc2ccccc2)c2cccnc12	x	3	x	0	5	69*
CCOc1ccccc1-n1c(CN2CCN(C(=O)c3ccco3)CC2)nc2ccccc2c1=O	-1	-9	80*	27	32	104*
O=C1c2cccc3cccc(c23)C(=O)N1CC1CCN(CC(O)COc2ccc3ccccc3c2)CC1 (stereo not drawn)	10	-15	9	20	-5	100*
NNC(=O)c1cccc(COc2ccccc2Br)c1	4	8	-13	-1	-69	-259
CC(C)c1ccc([C@@H]2O[C@H](CCc3ccccc3)CC3=C2C(=O)OC(C)(C)O3)cc1	x	x	x	x	4	x
Cc1cc(N)ncc1[N+](=O)[O-]	0	8	9	-6	21	0
CCCC(=O)Nc1ccc(C(=O)n2nnc3ccccc32)cc1	8	-3	-7	0	8	4
CCCCCn1c(N(C)Cc2ccccc2)nc2c1c(=O)[nH]c(=O)n2C	-1	4	8	25	17	55*
O=C(CNc1ccc(F)cc1)N/N=C/c1c(O)ccc2ccccc12	37	2	34	15	-9	51*
Cc1cc(C)c2nc(NCCCNC(=S)NCCCN(C)C)c(C#N)cc2c1	-6	-3	-1	1	9	91*
CCn1c(SC(C)C(=O)OC)nnc1-c1c[nH]c2ccccc12 (stereo not drawn)	75*	8	9	-6	18	11
Cc1cccc(C)c1NC(=S)NC(=O)c1cccc(Cl)c1	x	-3	x	-4	-4	2
CC1(C)Cc2c(c(N3CCOCC3)nc3sc4c(=O)[nH]cnc4c23)CS1	8	-14	-17	35	7	9
CCOC(=O)c1ccc(NC(=O)c2cc3c(C)nn(-c4ccccc4Cl)c3s2)s1	6	-70*	-4	70*	21	25
CC(=O)O[C@]1(C(C)=O)CCC2C3C=C(C)C4=CC(=O)CC[C@]4(C)C3CC[C@@]21C (stereo partly drawn)	4	5	6	52*	30	-4
Cc1sc2ncnc(NCC3COc4ccccc4O3)c2c1C (stereo not drawn)	49*	-2	32	11	-27	-5
Cc1ccc(Sc2ncccc2[N+](=O)[O-])cc1	-1	-4	1	3	-8	-8
SMILES	EBV LMP1 NFkB	KKLEB tox	MITF TRPM1 inh	CF NFkB inh	HIF-2a block	Peg3 prom inh
Cc1ccsc1/C=N/Nc1ccc(C(=O)O)cc1	22	12	u	-8	57*	37
O=[N+]([O-])c1ccc(-[n+]2ccc3ccccc3c2)c([N+](=O)[O-])c1	11	-81*	89*	82*	34	96*
O=C1/C(=C/c2ccncc2)SC(=S)N1Cc1ccccc1	43*	-17	21	25	20	26
COc1ccc(N/N=C(\C#N)C(=N)SCc2ccccc2)cc1	35	-14	26	78*	10	42
CN(C)c1ccc2nc3ccc(=[N+](C)C)cc-3sc2c1	25	-5	73*	79*	-161	-110
c1cn2c(NC3CCCCC3)c(-c3ccc(SC4CCCCC4)cc3)nc2cn1	-22	8	-18	4	-98	-51
Cc1coc2c1C(=O)C(=O)c1c-2ccc2c(C)cccc12	79*	-28	x	34	-87	46
C=C(C1=CCN(S(=O)C(C)(C)C)[C@@H]1CCO)c1ccccc1 (stereo partly drawn)	-5	20	-8	-17	8	13
Cc1ccc(NC(=O)N2CCOCC2)cc1NC(=O)N1CCOCC1	-4	7	x	-4	16	7
Cc1ccc(C(O)c2ncc(-c3ccccc3Cl)[nH]2)cc1 (stereo not drawn)	x	4	x	-8	-161	-116
O=C1NC(=O)C2(CCCc3c([N+](=O)[O-])cccc32)N1 (stereo not drawn)	-1	-8	x	-9	13	10
CS(=O)(=O)c1ccc(Nc2nc(C(N)Cc3ccc(Cl)cc3)cs2)cc1 (stereo not drawn)	x	-12	x	9	9	26
Oc1c(CN2CCN(c3ccccn3)CC2)cc(Cl)c2cccnc12	40	1	84*	11	25	50*
CSc1ccc(CN2CCC(CO)(Cc3ccc(Cl)cc3)CC2)cc1	3	-18	22	2	17	73*
CC(C)(C)NC(=O)C(c1ccnc2ccccc12)n1c(=O)c(-c2ccco2)nc2ccccc21 (stereo not drawn)	x	x	x	x	24	x
CCOC(=O)[C@H]1[C@H]2COc3ccc(C)cc3[C@@H]2N2C(=O)CN(Cc3ccc(Cl)cc3)C(=O)[C@@]12C	-2	-4	2	4	16	20
Cc1nnc(Sc2cc(NCCCO)c([N+](=O)[O-])c3nonc23)s1	-1	6	75*	-7	32	56*
CCOC(=O)c1cc2sccc2n1CC(=O)N1c2ccccc2CC1C (stereo not drawn)	6	6	63*	2	14	72*
COc1ccccc1/C=C1\CCCC2=C1Nc1nnnn1C2c1ccccc1OC (stereo not drawn)	-12	-12	50	46	26	101*
Nc1ccc2cc3[nH]c4cc(N)ccc4c3nc2c1	62*	-4	83*	-469	-41	28
NC(=O)CN1CCN(CCN2C(=O)c3cccc4cccc(c34)C2=O)CC1	-3	0	-15	-15	-16	-15
Cc1c(C(=O)N(C)Cc2ccc(F)cc2)sc(=O)n1Cc1ccc(Cl)c(Cl)c1	x	-12	x	20	-3	8
N#Cc1c2ccc(OCC(=O)NCc3ccco3)cc2n2ccccc12	1	-9	4	-7	9	21
O=C(Nc1nc(-c2ccccn2)cs1)c1ccc(Cl)s1	73*	-1	55	-35	-308	-137
